# Assay results from PubChem BioAssay.
# Calls of active or inactive are those of the source.
# Experiments:
# [1] = small molecules captured by biotinylated probe aFSTL3 – biochemical, small-molecule microarray, fluorescence 635/667, stem cell growth factor project, primary screen (AID 1064); conditions: higher = more signal;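 also: measures binding of the biotinylated anti-FSTL3 antibody to printed compounds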
# [2] = binders from COS7 lysate, DM2A8 probe, primary screen, torsin A project, cell lysate, small-molecule microarray, fluorescence 635/667 (AID 1065); conditions: higher = more signal, COS7 lysate expressing mutant human TOR1A
# [3] = small molecules captured by biotinylated probe aFGF2 – biochemical, small-molecule microarray, fluorescence 635/667, stem cell growth factor project, primary screen (AID 1067); conditions: higher = more signal;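 also: measures binding of biotinylated aFGF2 protein to printed compounds on slides; z-score merges feature fluorescence and signal-to-noise across triplicate slides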
# [4] = small molecules captured by biotinylated probe aFGF10 – biochemical, small-molecule microarray, fluorescence 635/667, stem cell growth factor project, primary screen (AID 1071); conditions: higher = more signal;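 also: score merges 667 nm spot intensity and signal to noise from triplicate slides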
# [5] = molecular target: Neurogenic locus notch homolog protein 2 (Homo sapiens) (UniProt Q04721); test: small molecules binding Notch2 protein – biochemical, small-molecule microarray, 635 nm fluorescence, stem cell growth factors, primary screen (AID 1073); conditions: higher = more signal
# [6] = molecular target: Pro-neuregulin-1, membrane-bound isoform (Homo sapiens) (UniProt Q02297); test: small molecules binding neuregulin-1 protein – biochemical, small-molecule microarray, fluorescence 635/667, psychiatric disease protein project, primary screen (AID 1075); conditions: NRG1 binding, 635 nm fluorescence, higher = more signal;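 also: score combines 667 nm spot fluorescence with signal to noise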
# [7] = test system: Neuregulin-1 EGF-like domain; test: small molecules binding NRG1 EGF domain – biochemical, small-molecule microarray, 635 nm fluorescence, primary screen (AID 1081); conditions: higher = more signal;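 also: binding of the protein to compounds printed on small-molecule microarray slides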
# [8] = FRG1 expression reporter modulators in myotubes – cell-based, C2C12 myotubes, firefly/Renilla luciferase, luminescence, FRG1 inhibition for FSHD, primary screen (AID 1084); conditions: FRG1 promoter luciferase, higher = more signal, called active from +8 up or from −8 down
# [9] = small molecules captured by biotinylated probe aFST – biochemical, small-molecule microarray, fluorescence 635/667, stem cell growth factor project, primary screen (AID 1086); conditions: higher = more signal;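 also: score merges 667 nm fluorescence with signal-to-noise of each printed compound spot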
# [10] = binders of probe aHhip on microarray, primary screen, stem cell growth factor project, biochemical, small-molecule microarray, fluorescence 635/667 (AID 1087); conditions: higher = more signal;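 also: score merges spot fluorescence at 667nm with spot signal to noise ratio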
# [11] = test system: PRMT1 (protein arginine N-methyltransferase 1); test: small molecules binding arginine methyltransferase PRMT1 – biochemical, small-molecule microarray, 635 nm fluorescence, primary screen (AID 1088); conditions: higher = more signal;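 also: binding of Prmt1 protein to compounds spotted on small-molecule microarray slides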
# [12] = growth effects on S. cerevisiae YJM789 – YJM789 clinical isolate, OD600, 24 h, basal, primary screen (AID 1089); conditions: higher = more signal, called active from +8 up or from −8 down;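 also: growth of clinical yeast isolate S. cerevisiae YJM 789 seeded 1000 cells per well; test concentration not given here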
# [13] = S. pombe growth modifiers, basal conditions – strain 972, OD600, 24 h, no modulator, primary screen (AID 1090);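 also: basal condition with compound alone and no growth modifier present; test concentration not given here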; conditions: S. pombe 972 growth, higher = more signal, called active from +8 up or from −8 down
# [14] = budding yeast growth modifiers under rapamycin – strain BY4716, OD600, 96 h, primary screen (AID 1091); also: test concentration not given here; conditions: S. cerevisiae BY4716 + rapamycin, higher = more signal, called active from +8 up or from −8 down
# [15] = molecular target: Torsin-1A-interacting protein 2 (Homo sapiens) (UniProt Q8NFQ8); test: small molecules binding lysate-expressed LULL1 – cell lysate, human LULL1 lysate, 635/667 nm fluorescence, primary screen (AID 1092); conditions: small-molecule microarray, hLULL1 lysate binding, 635 nm fluorescence; higher = more signal;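 also: probe is lysate of COS7 cells overexpressing human LULL1; score merges per-feature 667 nm fluorescence with signal-to-noise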
# [16] = optical density change of DRC41 E. coli – strain DRC41, OD650, 24 h, E. coli filamentation project, primary screen (AID 1093);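 also: MC1000 strain lacking acrAB efflux and sulA so SOS filamentation is blocked; test concentration not given here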; conditions: E. coli DRC41 growth, higher = more signal, called active from +8 up or from −8 down
# [17] = probe aLefty2 binding to arrayed compounds – biochemical, biotinylated probe, 635/667 nm fluorescence, primary screen (AID 1094); conditions: small-molecule microarray, higher = more signal;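 also: score merges spot fluorescence near 667 nm with spot signal-to-noise ratio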
# [18] = test system: Noggin (protein binding on small-molecule microarray); test: small molecules binding Noggin protein – biochemical, 635/667 nm fluorescence, primary screen (AID 1095); conditions: 635 nm fluorescence, higher = more signal;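 also: score merges 667 nm feature fluorescence with signal to noise over triplicate slides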
# [19] = molecular target: Neurogenic locus notch homolog protein 3 (Homo sapiens) (UniProt Q9UM47); test: small molecules binding NOTCH3 protein – biochemical, 635/667 nm fluorescence, primary screen (AID 1096); conditions: small-molecule microarray, 635 nm fluorescence, higher = more signal
# [20] = probe aEGFR binding to arrayed compounds – biochemical, biotinylated probe, 635/667 nm fluorescence, primary screen (AID 1097); conditions: small-molecule microarray, higher = more signal;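 also: probe is a biotinylated anti-EGFR antibody binding compounds printed on slides; score combines fluorescence near 667 nm and signal to noise of each spot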
# Chain of Torsin-1A-interacting protein 2 (Homo sapiens) (Q8NFQ8 whole entry, looked up): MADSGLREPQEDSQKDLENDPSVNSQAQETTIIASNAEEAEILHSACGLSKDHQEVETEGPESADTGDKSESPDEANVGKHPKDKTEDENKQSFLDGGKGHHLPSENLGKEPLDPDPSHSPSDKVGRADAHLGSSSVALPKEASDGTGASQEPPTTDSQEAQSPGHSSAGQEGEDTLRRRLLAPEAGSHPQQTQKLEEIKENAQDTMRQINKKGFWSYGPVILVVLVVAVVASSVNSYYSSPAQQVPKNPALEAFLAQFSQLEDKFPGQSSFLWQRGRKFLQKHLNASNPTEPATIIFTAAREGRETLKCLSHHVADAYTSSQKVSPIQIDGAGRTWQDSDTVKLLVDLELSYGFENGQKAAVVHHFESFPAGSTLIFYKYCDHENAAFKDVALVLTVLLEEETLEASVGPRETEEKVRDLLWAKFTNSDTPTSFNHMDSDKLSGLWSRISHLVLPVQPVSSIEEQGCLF
# Chain of Neurogenic locus notch homolog protein 2 (Homo sapiens) (Q04721 whole entry, looked up, canonical isoform): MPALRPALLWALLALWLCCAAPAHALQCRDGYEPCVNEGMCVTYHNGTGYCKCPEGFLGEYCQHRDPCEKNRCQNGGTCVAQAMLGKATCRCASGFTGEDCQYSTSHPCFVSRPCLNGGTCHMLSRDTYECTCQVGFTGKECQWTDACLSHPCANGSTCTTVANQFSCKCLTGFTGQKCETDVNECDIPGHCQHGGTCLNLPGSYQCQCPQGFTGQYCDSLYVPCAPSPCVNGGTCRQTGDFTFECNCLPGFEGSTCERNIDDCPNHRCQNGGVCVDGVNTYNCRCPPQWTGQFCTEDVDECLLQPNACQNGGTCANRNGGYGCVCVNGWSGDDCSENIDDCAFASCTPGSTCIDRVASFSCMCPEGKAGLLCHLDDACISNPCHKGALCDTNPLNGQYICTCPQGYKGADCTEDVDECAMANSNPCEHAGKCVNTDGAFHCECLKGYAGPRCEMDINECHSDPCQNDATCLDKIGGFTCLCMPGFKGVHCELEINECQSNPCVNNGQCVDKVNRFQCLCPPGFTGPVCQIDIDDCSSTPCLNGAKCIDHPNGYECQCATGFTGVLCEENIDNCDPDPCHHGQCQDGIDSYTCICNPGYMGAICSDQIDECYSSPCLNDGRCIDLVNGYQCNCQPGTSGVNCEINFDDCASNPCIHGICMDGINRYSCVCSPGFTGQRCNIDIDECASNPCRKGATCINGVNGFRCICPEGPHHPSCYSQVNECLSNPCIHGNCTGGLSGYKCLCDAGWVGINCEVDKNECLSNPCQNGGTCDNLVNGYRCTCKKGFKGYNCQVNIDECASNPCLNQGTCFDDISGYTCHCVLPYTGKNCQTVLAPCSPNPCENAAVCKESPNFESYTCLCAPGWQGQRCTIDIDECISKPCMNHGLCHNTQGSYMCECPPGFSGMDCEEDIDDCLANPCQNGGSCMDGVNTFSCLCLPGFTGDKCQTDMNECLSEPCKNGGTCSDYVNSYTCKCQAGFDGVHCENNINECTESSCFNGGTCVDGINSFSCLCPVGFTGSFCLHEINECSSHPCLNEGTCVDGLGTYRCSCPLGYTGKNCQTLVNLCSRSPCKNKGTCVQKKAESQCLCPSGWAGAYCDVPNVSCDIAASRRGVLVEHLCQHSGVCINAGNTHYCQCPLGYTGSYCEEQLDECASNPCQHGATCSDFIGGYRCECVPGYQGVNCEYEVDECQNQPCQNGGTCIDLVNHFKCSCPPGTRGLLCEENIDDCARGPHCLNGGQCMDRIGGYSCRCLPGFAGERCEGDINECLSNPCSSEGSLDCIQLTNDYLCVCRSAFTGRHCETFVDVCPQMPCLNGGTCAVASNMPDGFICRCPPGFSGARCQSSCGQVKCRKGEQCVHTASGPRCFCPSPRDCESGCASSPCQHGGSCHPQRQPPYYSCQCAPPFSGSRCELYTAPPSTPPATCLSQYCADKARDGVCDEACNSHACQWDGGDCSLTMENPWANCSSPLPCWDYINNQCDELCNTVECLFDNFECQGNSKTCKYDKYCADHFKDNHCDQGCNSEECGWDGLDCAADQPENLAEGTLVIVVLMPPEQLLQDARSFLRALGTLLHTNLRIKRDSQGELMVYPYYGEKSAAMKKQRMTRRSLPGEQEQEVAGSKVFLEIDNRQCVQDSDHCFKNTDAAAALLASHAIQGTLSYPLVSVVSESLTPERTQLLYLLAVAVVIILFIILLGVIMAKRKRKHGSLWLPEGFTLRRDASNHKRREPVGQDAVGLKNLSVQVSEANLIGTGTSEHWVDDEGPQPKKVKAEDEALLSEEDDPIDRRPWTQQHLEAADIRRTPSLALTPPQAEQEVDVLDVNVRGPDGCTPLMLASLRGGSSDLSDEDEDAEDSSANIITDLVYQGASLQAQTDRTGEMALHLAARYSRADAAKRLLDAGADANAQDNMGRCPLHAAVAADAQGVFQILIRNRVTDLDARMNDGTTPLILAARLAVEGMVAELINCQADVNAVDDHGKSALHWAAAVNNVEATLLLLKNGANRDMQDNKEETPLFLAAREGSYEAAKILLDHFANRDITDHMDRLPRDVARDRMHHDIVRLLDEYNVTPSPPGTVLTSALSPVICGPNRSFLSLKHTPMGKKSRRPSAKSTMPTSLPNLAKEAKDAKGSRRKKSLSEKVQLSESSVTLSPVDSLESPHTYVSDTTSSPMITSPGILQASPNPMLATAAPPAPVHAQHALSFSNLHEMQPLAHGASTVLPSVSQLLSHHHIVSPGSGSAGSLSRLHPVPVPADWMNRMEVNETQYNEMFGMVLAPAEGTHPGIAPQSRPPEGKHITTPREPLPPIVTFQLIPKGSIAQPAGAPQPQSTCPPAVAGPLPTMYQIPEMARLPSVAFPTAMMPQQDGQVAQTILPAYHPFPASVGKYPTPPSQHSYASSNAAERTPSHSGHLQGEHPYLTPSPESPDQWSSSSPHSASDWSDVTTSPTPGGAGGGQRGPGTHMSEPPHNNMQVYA
# Chain of Pro-neuregulin-1, membrane-bound isoform (Homo sapiens) (Q02297 whole entry, looked up, the tested form may be a part, canonical isoform): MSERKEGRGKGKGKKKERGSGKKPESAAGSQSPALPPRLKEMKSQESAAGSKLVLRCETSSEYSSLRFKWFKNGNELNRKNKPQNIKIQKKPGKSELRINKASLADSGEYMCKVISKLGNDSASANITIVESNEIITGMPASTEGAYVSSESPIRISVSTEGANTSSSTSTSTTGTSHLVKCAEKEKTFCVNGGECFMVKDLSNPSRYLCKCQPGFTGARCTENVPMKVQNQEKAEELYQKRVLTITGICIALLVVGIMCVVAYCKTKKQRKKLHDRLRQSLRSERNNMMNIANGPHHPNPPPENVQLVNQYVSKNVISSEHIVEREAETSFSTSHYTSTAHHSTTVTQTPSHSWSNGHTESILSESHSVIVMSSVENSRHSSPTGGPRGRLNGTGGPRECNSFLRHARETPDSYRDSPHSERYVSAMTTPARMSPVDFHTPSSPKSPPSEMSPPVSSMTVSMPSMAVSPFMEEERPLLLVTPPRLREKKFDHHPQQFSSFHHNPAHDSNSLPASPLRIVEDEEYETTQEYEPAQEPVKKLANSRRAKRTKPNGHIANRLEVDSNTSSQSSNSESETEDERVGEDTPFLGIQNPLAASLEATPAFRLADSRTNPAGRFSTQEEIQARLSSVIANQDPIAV
Structure (SMILES),composite z-score [1],composite z-score [2],composite z-score [3],composite z-score [4],composite z-score [5],composite z-score [6],composite z-score [7],z-score [8],composite z-score [9],composite z-score [10],composite z-score [11],z-score [12],z-score [13],z-score [14],composite z-score [15],z-score [16],composite z-score [17],composite z-score [18],composite z-score [19],composite z-score [20]
COCCCNC(=O)[C@@]1(c2ccc([N+](=O)[O-])cc2)CC(=O)N(CC23CC4CC(CC(C4)C2)C3)[C@@H]1c1ccc(CO)cc1,-0.46,0.666,-0.0453,0.264,1.36,0.43,1.17,-2.08 (inactive),0.573,-0.0296,1.54,0.38 (inactive),-0.634 (inactive),-0.101 (inactive),2.28,1.45 (inactive),0.0054,1.54,1.08,0.0117
COC(=O)[C@@]1(Cc2ccc(OC)cc2)[C@H]2c3cc(C(=O)N(C)C)n(Cc4c(OC)[nH]cc(C)c4=O)c3C[C@H]2CN1C(=O)c1ccccc1,0.522,0.0954,-0.102,0.289,1.49,1.92,1.08,-1.04 (inactive),0.927,-0.444,-0.386,-1.88 (inactive),0.349 (inactive),-0.464 (inactive),3.62,-0.252 (inactive),-0.0404,-0.0598,0.145,0.487
C=C[C@@H](COC(C)=O)N(Cc1ccccc1[N+](=O)[O-])S(=O)(=O)c1ccc(Br)cc1,0.0537,0.98,0.033,0.372,1.01,0.939,0.974,-3.14 (inactive),0.399,0.0524,0.61,-3.84 (inactive),-2.76 (inactive),-0.748 (inactive),1.43,1.91 (inactive),-0.297,1.1,0.945,0.212
C=CCOC(=O)[C@@H]1[C@H]2C(=O)O[C@H](c3ccccc3)[C@H](c3ccccc3)N2[C@H](c2ccc(OCCOC(=O)[C@@H]3C[C@@H]4C(=O)NCC(=O)N4[C@@H]3c3cccc(OCCO)c3)cc2)[C@@]12C(=O)Nc1ccc(I)cc12,-0.112,0.948,-0.119,0.818,1.18,1.29,1.35,0.536 (inactive),0.272,-0.0391,1.53,0.895 (inactive),1.01 (inactive),2.19 (inactive),2.53,-0.637 (inactive),-0.0654,1.14,1.1,0.0618
Cc1ccc(S[C@]2(C(=O)NC3CC3)CC(=O)N(C3CCCCC3)[C@@H]2c2ccc(CO)cc2I)cc1,-0.208,0.298,-0.0328,0.48,1.03,1.29,1.31,-4.48 (inactive),0.431,0.118,1.53,0.0615 (inactive),0.532 (inactive),1.38 (inactive),2.6,1.26 (inactive),-0.138,0.659,1.06,-0.0703
